Results on 36 molecules are retold here after PubChem BioAssay (NCATS).

“And” between values parts separate entries of the source, which are not always exact repeats. Equal values may be shown once. Records with an inconclusive call do not appear. Unmarked numbers belong to inactive results. The source made the active and inactive calls. Calls come from the whole dose curve; as a rule, active = well fitted inhibition curve with a large enough effect; inconclusive = small, poorly fitted or top-dose-only effect; inactive = flat fitted curve, though single readings scatter.
Potency is the fitted concentration of half-maximal effect.

Test system in one assay: not listed separately
The experiment in a line: qHTS profiling for inhibitors of Plasmodium falciparum proliferation (AID 504749).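 For activity, negative = inhibition: 0% = DMSO vehicle and full inhibition = artemisinin control.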 Note: nearly all actives have a fitted effect of over 60% in size. The note with it: P. falciparum in erythrocytes, SYBR Green DNA, 72 h; at 28.7 µM (top of the series); parasite line B. In a few lines:
(§1)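 Infected RBCs, 0.3% parasitemia/2.5% Hct final; cpd 72 h, 37 C, 5% CO2; lysis buffer with saponin/triton/SYBR Green I, o/n RT dark; FI 485/535; norm. to artemisinin (0.29 uM) and DMSO.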
For orientation: qHTS replaces the single test concentration by a dilution series.
Take `[O-][n+]1cccc(CO)c1`: the activity, negative = inhibition was 11.6%.

`Cc1cccc(C)c1NC(=O)CN(CC(=O)O)CC(=O)O`: the activity, negative = inhibition is 2.17%.

As to `O=C(O)[C@@H]1CSCN1`, the activity, negative = inhibition is -0.798%.

Take `N[C@@H](CSCCCO)C(=O)O`: the activity, negative = inhibition was -2.52%.

As to `O=c1[nH]c(=O)c2[nH]c(=O)[nH]c2[nH]1`, the activity, negative = inhibition was 2.26%.

For `CCCCCCCCCCCCCCCCCCOCC(O)CO` (centres undefined), the activity, negative = inhibition is 11.4%.

As to `O=C(O)c1ccccc1-c1ccc(C(F)(F)F)cc1`, the activity, negative = inhibition was 19.8%.

`C[C@](N)(Cc1ccc(O)cc1)C(=O)O`: the activity, negative = inhibition was 11.9%.

As for `O=C1OC(OC(=O)c2cccnc2Nc2cccc(C(F)(F)F)c2)c2ccccc21` (centres undefined), the activity, negative = inhibition is 2.45%.

On to `Nc1ccc(S(=O)(=O)Nc2ccccc2)cc1`, for which the activity, negative = inhibition is 11.6%.

For the molecule `NC(=O)NNc1ccccc1`, the activity, negative = inhibition is 13.9% and 11.9%.

As for `CC1(C)[C@@H]2CC[C@@]1(C)C(=O)C2`, the activity, negative = inhibition is 6.35%.

For `CCC(=O)Nc1ccc(O)cc1`, the activity, negative = inhibition was -3.83%.

Regarding `CC1(C)CO[C@@H](CC(=O)O)CN1`, the activity, negative = inhibition is 5.08%.

As for `CCCCc1ncc(/C=C(\Cc2cccs2)C(=O)O)n1Cc1ccc(C(=O)O)cc1`, the activity, negative = inhibition was 4.94%.

`NCCNCCNCCNCCN`: the activity, negative = inhibition was -2.06%.

`CCN(CC)CCSC(=O)C(c1ccccc1)c1ccccc1`: the activity, negative = inhibition was -0.418% and -7.05%.

Regarding `C=Cc1c(C)c2cc3[nH]c(cc4nc(cc5nc(cc1[nH]2)C(C)=C5CCC(=O)O)C(CCC(=O)O)=C4C)c(C)c3C=C`, the activity, negative = inhibition is 6.67%.

`NCC(=O)CCC(=O)O`: the activity, negative = inhibition was -2.04%.

Take `COc1cc(C(=O)N2CCOCC2)cc(OC)c1OC`: the activity, negative = inhibition is 0.0617% and 7.6%.

On to `Cc1cccc(Nc2cc(Cl)nc(SCC(=O)O)n2)c1C`, for which the activity, negative = inhibition is 13.9%.

Turning to `O=C(O)COc1nn(Cc2ccccc2)c2ccccc12`, the activity, negative = inhibition was 10.4%.

As for `CC(=O)NC(Cc1ccccc1)C(=O)O` (centres undefined), the activity, negative = inhibition was 2.97%.

As for `Cc1cc(CC(=O)O)n(C)c1C(=O)c1ccc(Cl)cc1`, the activity, negative = inhibition was -3.67% and -0.286%.

`CCCOC(=O)c1ccccc1`: the activity, negative = inhibition is 2.76%.

As to `CCCCC(CC)COC(=O)c1ccccc1O` (centres undefined), the activity, negative = inhibition was -0.719%.

As for `Oc1cccc(O)c1`, the activity, negative = inhibition is 15.9%.

For the molecule `CC(=O)CCC(=O)O`, the activity, negative = inhibition is -7.9%.

As to `CCN(CC)CCNC(=O)c1cc(Cl)c(N)cc1OC`, the activity, negative = inhibition is -3.16%.

Consider `CCCn1cnc2c1c(=O)n(CCCCC(C)=O)c(=O)n2C`, for which the activity, negative = inhibition is -0.0808%.

In the case of `O=C1c2c(O)cccc2Cc2cccc(O)c21`, the activity, negative = inhibition was -4.21%.

On to `Cc1ncc(COP(=O)(O)O)c(C=O)c1O`, for which the activity, negative = inhibition is 3.77%.

`O=c1cc(CO)occ1O`: the activity, negative = inhibition was -0.837%.

A further assay has as its system 3D7. The description is as above. The note with it: P. falciparum in erythrocytes, SYBR Green DNA, 72 h; series mostly up to 28.7 µM; activity, negative = inhibition: at the top concentration. Put shortly: as §1
For the molecule `[O-][n+]1cccc(CO)c1`, the “activity, negative = inhibition” value is -3.73%.

For `Cc1cccc(C)c1NC(=O)CN(CC(=O)O)CC(=O)O`, the “activity, negative = inhibition” value is 4.68%.

Consider `O=C(O)[C@@H]1CSCN1`, for which the “activity, negative = inhibition” value was 0.646%.

Turning to `COc1cc2[nH]c(=O)[nH]c(=O)c2cc1OC`, the “activity, negative = inhibition” value was 2.57% [at 12.8 µM].

On to `N[C@@H](CSCCCO)C(=O)O`, for which the “activity, negative = inhibition” value is -13.3%.

Turning to `O=c1[nH]c(=O)c2[nH]c(=O)[nH]c2[nH]1`, the “activity, negative = inhibition” value is 3.71%.

Turning to `CCCCCCCCCCCCCCCCCCOCC(O)CO` (centres undefined), the “activity, negative = inhibition” value is 3.38%.

For `O=C(O)c1ccccc1-c1ccc(C(F)(F)F)cc1`, the “activity, negative = inhibition” value was -1.77%.

With `C[C@](N)(Cc1ccc(O)cc1)C(=O)O`, the “activity, negative = inhibition” value was 5.22%.

Consider `O=C1OC(OC(=O)c2cccnc2Nc2cccc(C(F)(F)F)c2)c2ccccc21` (centres undefined), for which the “activity, negative = inhibition” value is -9.72%.

Turning to `Nc1ccc(S(=O)(=O)Nc2ccccc2)cc1`, the “activity, negative = inhibition” value is 0.341%.

On to `NC(=O)NNc1ccccc1`, for which the Potency entry was “inactive”.

For `CC1(C)[C@@H]2CC[C@@]1(C)C(=O)C2`, the “activity, negative = inhibition” value was 0.622%.

In the case of `CCC(=O)Nc1ccc(O)cc1`, the “activity, negative = inhibition” value was 4.2%.

Take `CC1(C)CO[C@@H](CC(=O)O)CN1`: the “activity, negative = inhibition” value is 0.89%.

For `CCCCc1ncc(/C=C(\Cc2cccs2)C(=O)O)n1Cc1ccc(C(=O)O)cc1`, the “activity, negative = inhibition” value was 1.28%.

Regarding `NCCNCCNCCNCCN`, the “activity, negative = inhibition” value was 1.86%.

Regarding `CCN(CC)CCSC(=O)C(c1ccccc1)c1ccccc1`, the Potency result is “inactive”.

Take `C=Cc1c(C)c2cc3[nH]c(cc4nc(cc5nc(cc1[nH]2)C(C)=C5CCC(=O)O)C(CCC(=O)O)=C4C)c(C)c3C=C`: the “activity, negative = inhibition” value is 1.69%.

On to `NCC(=O)CCC(=O)O`, for which the “activity, negative = inhibition” value was 3.66%.

Turning to `COc1cc(C(=O)N2CCOCC2)cc(OC)c1OC`, the Potency entry is “inactive”.

On to `Cc1cccc(Nc2cc(Cl)nc(SCC(=O)O)n2)c1C`, for which the “activity, negative = inhibition” value is -3.64%.

Consider `O=C(O)COc1nn(Cc2ccccc2)c2ccccc12`, for which the “activity, negative = inhibition” value is 1.84%.

As for `CC(=O)NC(Cc1ccccc1)C(=O)O` (centres undefined), the “activity, negative = inhibition” value is 2.15%.

For the molecule `Cc1cc(CC(=O)O)n(C)c1C(=O)c1ccc(Cl)cc1`, the Potency entry was “inactive”.

For `CCCOC(=O)c1ccccc1`, the “activity, negative = inhibition” value was 6.29%.

As to `CCCCC(CC)COC(=O)c1ccccc1O` (centres undefined), the “activity, negative = inhibition” value was 3.58%.

As for `Oc1cccc(O)c1`, the “activity, negative = inhibition” value was 0.873%.

For `CC(=O)CCC(=O)O`, the “activity, negative = inhibition” value is 5.03%.

With `COc1cc(C)c(Cc2cnc(N)nc2N)cc1OC`, the Potency is 11.2 µM (active).

Consider `CCN(CC)CCNC(=O)c1cc(Cl)c(N)cc1OC`, for which the “activity, negative = inhibition” value was 5.82%.

Regarding `CCCn1cnc2c1c(=O)n(CCCCC(C)=O)c(=O)n2C`, the “activity, negative = inhibition” value is -19.4%.

In the case of `O=C1c2c(O)cccc2Cc2cccc(O)c21`, the “activity, negative = inhibition” value is 1.42%.

Take `Cc1ncc(COP(=O)(O)O)c(C=O)c1O`: the “activity, negative = inhibition” value is -0.916%.

Consider `O=c1cc(CO)occ1O`, for which the “activity, negative = inhibition” value was 3.5%.

Turning to `COc1ccc2c(c1)C(=O)N(CCc1ccc(S(=O)(=O)NC(=O)NC3CCCCC3)cc1)C(=O)C2(C)C`, the “activity, negative = inhibition” value is 1.8% [at 12.8 µM].
